# In ChEMBL document CHEMBL3988442, “University of Dundee, Small-Polar-MMV Screening Library” (2021):
# The whole screen tested about 69,000 compounds, of which about 950 (1.4%) showed an effect of 50% or more. For the sample, strong results were picked, then their nearest neighbours and some compounds at random.
# Tested on: Mycobacterium tuberculosis
# Experiment: Cornell M. t heat shock assay; further: in the data most compounds retested in dose-response had high values
# Assay type: functional, organism-based
# Design: dose or concentration left out as unconfirmed
row,Compound,Percent Effect [%]
1,Nc1nc(CN2CCCC2Cn2cncn2)nc2ccccc12 (centres undefined),-4.506
2,CN(C)c1ncc(-c2cccc(C(N)=O)c2)c(C2CNCCO2)n1.Cl (centres undefined),-21.53
3,CCc1noc(CSc2n[nH]c(-c3ccccn3)n2)n1,92.11
4,CCOc1ncccc1NC(=O)c1sccc1C,102.4
5,CN1C[C@@H]2CN(C(=O)C3CC=CC3)C[C@@H]2C1=O,-1.029
6,O=C(O)C(F)(F)F.O=C1CC[C@H]2[C@H](CCN2C(=O)C2CCCO2)N1Cc1cccnc1 (some centres undefined),1.298
7,CCNC(=O)Nc1ccc2c(ccn2CC(=O)N(CC)CC)c1,47.91
8,CCS(=O)(=O)N1C[C@@H](OCc2ccccn2)[C@@H]2OCCC[C@@H]21.O=C(O)C(F)(F)F,-14.72
9,Cc1noc(C)c1CN1CCc2ncnc(-c3cccnc3)c2CC1.O=C(O)C(F)(F)F.O=C(O)C(F)(F)F,12.88
10,c1ccc(Oc2cccc(OC34CCCN(CC3)C4)c2)cc1 (centres undefined),91.1
11,N#Cc1cccc(CN2C[C@@H]3CN(c4ncccn4)C[C@@H]3C2)c1.O=C(O)C(F)(F)F,29.7
12,O=c1[nH]c(-c2ccncc2)nc2c1CCN(S(=O)(=O)N1CCCC1)C2,-2.171
13,CN(CCO)C[C@@H]1CN(C2CCN(c3ccccc3Cl)CC2)C[C@@H]1CO,81.68
14,CCN1C[C@H]2C[C@H](C(=O)NCc3cccnc3)[C@@H](C1)O2,-4.927
15,Cn1c(C2CC2)nc2c1CCN(Cc1nc(-c3ccsc3)no1)C2,13.01
16,CSCC[C@@H](CO)Nc1ccc(-c2nc(-c3ccccc3F)no2)cn1,-33.46
17,COCCN1CCC(c2nc3ccc(-c4ccccc4)cn3n2)CC1.O=C(O)C(F)(F)F,-23.12
18,CC(c1cccc(-c2nccn2CCc2ccccn2)c1)N(C)C (centres undefined),-27.93
19,Cc1ccccc1C1CCN(CCn2cc(-c3nccs3)nn2)C1 (centres undefined),59.14
20,Cl.O=C(NC1CCCC1)c1ccnc(C2CCNCC2)c1,-6.855
21,O=C(O)C(F)(F)F.c1cnc(N2CCCC3(CCN(CC4CCOC4)CC3)C2)nc1 (centres undefined),-17.62
22,Cl.Cn1ccnc1C1(O)CCN(C(=O)Cc2ccccc2)CC1,-18.55
23,CCC(C)NC(=O)Cn1ccc2c(C)nn(CC)c2c1=O (centres undefined),-10.24
24,CCc1cnc(CN(C)C2CCN(CCc3ccccn3)C2)o1 (centres undefined),105.9

row,Compound,Percent Effect [%]
1,c1[nH]c(CC2CCCC2)nc1CN1CCCC2(CCOC2)C1 (centres undefined),-0.6443
2,CC(C)c1cc(N(C)Cc2noc(C3CCCC3)n2)n2nccc2n1,67.06
3,O=C(O)C(F)(F)F.O=C(O)C(F)(F)F.O=C(O)C(F)(F)F.c1ccc(CN2CC[C@@H]3O[C@H](COCc4ccncc4)CC[C@@H]32)nc1,5.621
4,O=C(N1CCCC1)N1CCc2onc(COc3cccnc3)c2C1.O=C(O)C(F)(F)F,-4.712
5,Cc1oncc1C(=O)N[C@@H]1CN(C2CCC2)C[C@@H]2CCCO[C@@H]21.O=C(O)C(F)(F)F,25.58
6,Cc1cccc(-c2nnn3c2COC(CNCc2nccs2)C3)c1.O=C(O)C(F)(F)F (centres undefined),-29.09
7,CN1CC(C)(C)CN(C(=O)CCc2ccccc2)CC1=O,21.51
8,Cc1ccc(N2CC[C@@H]3[C@@H]2CCN3Cc2ccsc2)nn1.O=C(O)C(F)(F)F.O=C(O)C(F)(F)F,-10.53
9,CCN(CC)S(=O)(=O)N1CC[C@H](c2ccccc2)[C@H]2NCCCC[C@H]21.Cl,-6.669
10,CCc1ccc(C2CCCN2C(=O)NCC(=O)NCC(C)C)o1 (centres undefined),-12.75
11,CN1Cc2cnn(CC3CCCC3)c2C(COCC2CC2)C1.O=C(O)C(F)(F)F.O=C(O)C(F)(F)F (centres undefined),-36.29
12,O=C(NCCCNc1ccc(C(F)(F)F)cn1)c1ccccc1,26.28
13,CC(C)Nc1nc(N2CCCC2)nc2c1CN(C)CC2,4.665
14,Cc1nn(C)c2c(=O)n(CC(=O)NCc3ccc(N(C)C)cc3)ccc12,2.829
15,CCCN(C(=O)c1ccncc1)c1nc2c(s1)CCc1c-2cnn1C,61.93
16,Cc1c(C2N3C[C@]4(C(C)C)CN2C[C@](C(C)C)(C3)C4=O)[nH]c(=O)[nH]c1=O (some centres undefined),1.038
17,Cc1cccnc1C(Cc1ccsc1)NC(=O)Cn1cccnc1=O (centres undefined),-0.9287
18,Cc1cc(NC(=O)Cn2nc(C)c(C#N)c2N)ccc1Br,-21.12
19,O=C(NCc1cccs1)[C@H]1CO[C@H]2CCN(C3CCCC3)C[C@H]2C1.O=C(O)C(F)(F)F,16.16
20,CCC(CNC(=O)c1ccccn1)N1CCc2ccccc2C1 (centres undefined),64.91
21,Cc1ccc(CN(CCCn2ccnc2)Cc2cnc(N(C)C)nc2)s1.O=C(O)CC(O)(CC(=O)O)C(=O)O,-30.9
22,Cn1cc(C2CCCN2CCCn2c(=O)oc3ccccc32)cn1 (centres undefined),-2.71
23,Cc1ccccc1NC(=O)c1cncc(C2CCNCC2)n1.Cl,27.66
24,CCOCCCn1c(NC(=O)c2cc(C)on2)nc2ccccc21,59.74

row,Compound,Percent Effect [%]
1,CC(C)C(=O)Nc1cc(C(C)(C)C)nn1-c1ccccn1,4.241
2,OCC(O)CN1CCc2onc(-c3ccc(C(F)(F)F)cc3)c2C1 (centres undefined),97.28
3,Cl.O=C(O)CN1CCC(C(F)(F)F)CC1,11.41
4,Cc1cccc(C(=O)N2CCN(c3ccccc3F)CC2)n1,-5.532
5,CN1CCCCC1c1ncc2c(n1)CCN(CCCc1ccccc1)C2 (centres undefined),101.2
6,Cc1ccc(CN2CCC3(C2)C(=O)N(CC(N)=O)c2ccccc23)s1 (centres undefined),-35.1
7,Cn1cc(C2COC3(CCN(C(=O)Cc4ccccc4)CC3)C2)cn1 (centres undefined),32.13
8,Cc1cccnc1CN(C)C(C(=O)O)c1ccc(C(C)(C)C#N)cc1 (centres undefined),35.15
9,Cc1nn(C)c(Cl)c1CNCc1cccnc1N1CCN(C)CC1.Cl,-22.17
10,Cc1ccc2c(c1)C(NCc1ncnn1C)CC2 (centres undefined),-20.52
11,Cn1cc(-c2csc(N3CCCCCC3)n2)cn1,70.2
12,CCCn1ncc(-c2ccnc(N[C@@H]3C[C@@H]4CC[C@H]3C4)n2)c1C,50.09
13,Cc1ncc(CN2CCC(c3nc4cc(Cl)ccc4o3)CC2)s1,-15.08
14,O=C(NCCc1ccco1)Nc1cc(C(F)(F)F)c[nH]c1=O,9.339
15,CCC(C)NS(=O)(=O)Cc1cccc(NC(=O)C2=CCCC2)c1 (centres undefined),26.24
16,Cc1ccc(-c2cc(C(=O)NCCC3=CCCCC3)[nH]n2)o1,46.03
17,Cc1ccccc1C1CCN(CCn2cc(-c3cccc(O)c3)nn2)C1 (centres undefined),72.96
18,Cn1ccc(C(=O)N2CCOC3(COCCN(CC4CC4)C3)C2)n1.O=C(O)C(F)(F)F (centres undefined),32.82
19,COc1ccc(-c2cnc3c(c2)CN(C2CC2)C(=O)CCN3)cc1,36.55
20,Cc1cc(C2CCC2)nc(N2CCC3(CCNC(=O)CC3)CC2)n1,9.358
21,CCn1c(NCc2ccccn2)nc2c(C)nn(C)c2c1=O,-10.12
22,COCCN(CCOC)Cc1nc2c(cnn2C)c(=O)[nH]1,-10.64
23,O=C(O)CCC(=O)N1CCC(c2noc3cc(F)ccc23)CC1,69.92
24,COC(=O)CCC(=O)N1CCCC2(CCCN2Cc2cccc(F)c2)C1.O=C(O)C(F)(F)F (centres undefined),3.912

row,Compound,Percent Effect [%]
1,CCn1ccc(NC(=O)CN2C(=O)C(C)(C)c3ccccc32)n1,-16.77
2,Cc1cnn(CC2CCCCN2CC(=O)Nc2c(C)n[nH]c2C)c1 (centres undefined),-5.895
3,CCOCC1CN(Cc2ccc(F)cc2)Cc2nn(C)cc21.O=C(O)C(F)(F)F (centres undefined),-29.18
4,Cc1cccc(CN2CCc3nnc(CO)n3CC2)n1.O=C(O)C(F)(F)F,-11.61
5,O=C1CC(NCc2ncc[nH]2)CN1CCc1cccc(Cl)c1 (centres undefined),14
6,COCCN(CCc1ccccc1)Cc1nc2c(cnn2C)c(=O)[nH]1,50.74
7,Cl.O=C(C1CCCC1)N1C[C@@H](c2ccsc2)[C@@H]2CN(C3CCCC3)CC[C@@H]21,3.962
8,O=C(O)C(F)(F)F.O=C(O)C(F)(F)F.c1cnc(N2CCC3(COCCN(CC4CCOCC4)C3)C2)nc1 (centres undefined),-23.85
9,Cc1ccc2c(n1)N(Cc1cccnc1)CCN(C(=O)C1CC1)C2.O=C(O)C(F)(F)F.O=C(O)C(F)(F)F,-27.88
10,O=C(O)C(F)(F)F.c1cc(CN2CCc3c(nnn3CC3CC3)C2COCC2CC2)co1 (centres undefined),-36.71
11,Cc1cc(CCC2CN(CC3(O)CCCCC3)CCO2)ncn1 (centres undefined),-44.25
12,Cc1noc(C)c1CN1CCO[C@H]2CN(C(=O)C3CCOCC3)C[C@H]21.O=C(O)C(F)(F)F,-18.06
13,COCCN1CCc2c(cnc(-c3ccoc3)c2C(=O)O)C1.O=C(O)C(F)(F)F,-43.35
14,Cl.c1ccc(CN2CCNCC(Cc3cnccn3)C2)cc1 (centres undefined),-10.09
15,Cl.Cn1nc(C2CCN(C(=O)CN3CCCCC3)CC2)c2cccnc21,-23.31
16,COc1cccc(OC)c1CN1CC(O)CN(S(C)(=O)=O)CC1=O (centres undefined),55.83
17,CC(C)(C)C(=O)N1C[C@H](c2ccsc2)[C@H]2CN(C3CCCCC3)CC[C@H]21.Cl,6.818
18,Cc1cnc(NC(=O)c2csc(NCC(C)C)n2)s1,103.8
19,O=C(CC1CC1)N[C@@H]1CN(Cc2ccoc2)C[C@@H]2CCCO[C@@H]21,-3.487
20,O=C(Cn1cccc2cc(-c3ccc(F)cc3)nc1-2)N1CCC(O)CC1,-13.39
21,CNc1nc(C2CCCN2)nc2c1CCN(S(=O)(=O)C1CCCCC1)C2.Cl (centres undefined),12.62
22,Cc1nc(Nc2nncs2)cc(C2CCCN2)n1.Cl (centres undefined),5.522
